# Measurements: PubChem BioAssay AID504832 (National Center for Advancing Translational Sciences (NCATS), 2011)
# Among all 310,000 compounds or so, about 18,000 (5.8%) were called active. Another 22% or so got no clear call; they are omitted. This excerpt belongs to a sample that is enriched for actives. Unmarked numbers belong to inactive results. Calls follow the shape of the dose curve; as a rule, active = well fitted inhibition curve with a large enough effect; inconclusive = small, poorly fitted or top-dose-only effect, or another doubt; inactive = no such curve, though single readings can be large or run the other way.
# Test: Primary qHTS for delayed death inhibitors of the malarial parasite plastid, 48 hour incubation
# Conditions: P. falciparum luciferase growth in erythrocytes; series mostly up to 28.7 µM; activity change, negative = inhibition: at the top concentration
# In short: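 Parasite viability was followed by luminescence of a genomically integrated firefly luciferase. Cultures held 0.1% parasitemia at 2% hematocrit (final), incubated under 5% CO2 at 37 C.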
# % is scaled to controls: 0 for no effect and ±100 for the full control effect; potency is read from the fitted curve at half-maximal effect.
Structure (SMILES),"activity change, negative = inhibition",Potency
Cc1ccc2nc(-c3ccccn3)cc(C(=O)Nc3ccc4c(c3)OCO4)c2c1,-10.7%,
COc1ccc(NC(=O)Cn2nnc(C(=O)NCCc3ccc(OC)c(OC)c3)c2N)cc1,-10.4%,
CC(C)C(c1nnnn1C1CCCCC1)N1CCN(C(=O)c2ccco2)CC1 (stereo not drawn),-21.3%,
Cc1cc(C)n(-c2nnc(N3CCN(c4ccccc4)CC3)nn2)n1,,0.329 µM (active)
CCCc1ccc(OCCNC(=O)c2ccccc2Br)cc1,-24.5%,
O=C(CN1C(=O)CC(c2ccccc2)S(=O)(=O)c2ccccc21)NC1CCCC1 (stereo not drawn),-42%,
COc1cc(NC(=O)CSc2ccc(-c3cccnc3)nn2)cc(OC)c1,-21.3%,
CCc1ccc2[nH]c(=O)c(Cc3ccccc3)c(O)c2c1,-10.4%,
Cn1c(SCc2ccc(F)cc2)nnc1-c1ccncc1,-20.5%,
Cc1cc(C(=O)NC2CCN(Cc3ccccc3)CC2)n[nH]1,9.09%,
CC(=O)c1c(C)[nH]c(C(=O)COc2ccc3c(C)cc(=O)oc3c2)c1C,-27.3%,
CN1CCc2nc(SC(C(=O)O)c3ccccc3)c(C#N)c(-c3cccs3)c2C1 (stereo not drawn),-13.9%,
COc1ccc(C(=O)C2CCCN(Cc3ccc4nonc4c3)C2)c(C)c1 (stereo not drawn),-14.3%,
COC(=O)c1sc(N2CCN(Cc3ccccc3)CC2)nc1N,-6.08% [at 0.00184 µM],
CCc1cc(=O)oc2c(C)c(OCC(=O)NCCN3CCOCC3)ccc12,12.9%,
Cc1ccc(C(=O)N2CCC(n3nccc3NC(=O)Nc3cccc(F)c3)CC2)cn1,7.73%,
CCN(CC)c1ccc(/C=N/NC(=O)CNC(=O)c2cccnc2)cc1,30.6%,
S=C(NCC1CCCO1)N1CCN(c2ccc(Cl)c(Cl)c2)CC1 (stereo not drawn),-30.4%,
Cc1coc2c1c(C)cc1oc(=O)c(CC(=O)NCC(=O)N[C@H](C(=O)O)C(C)C)c(C)c12,-9.45% [at 0.00184 µM],
Cc1cc(C)n2nc(CNS(=O)(=O)c3c(F)c(F)c(F)c(F)c3F)nc2n1,0%,
COc1ccc(-c2csc(NC(=O)COC(=O)Cc3ccc(Cl)cc3Cl)n2)cc1,184%,
CCN1CCN(CCNC(=O)c2ccc3c(c2)NC(=O)/C(=C\c2ccc(OC)c(OC)c2)S3)CC1,,9.28 µM (active)
O=C(CN1C(=O)c2cccc3cccc(c23)C1=O)N1CCCCC1,-23.4%,
COc1ccc(CSc2nc(N3CCOCC3)c3c(c2C#N)CC(C)(C)OC3)cc1,,11.7 µM (active)
CS(=O)(=O)c1ccc(Cl)c(NC(=O)COC(=O)c2ncc(Cl)c(Cl)c2Cl)c1,-4.26%,
Cn1c(=O)[nH]c(=O)c2c1nc(N1CCCCCC1)n2CC(=O)c1ccccc1,8.78%,

Structure (SMILES),"activity change, negative = inhibition",Potency
O=c1ccc(S(=O)(=O)N2CCCC2)cn1Cc1nc(-c2ccccc2)no1,-21.1%,
CN(C)CCSc1nc(N)c2c3c(sc2n1)COC(C)(C)C3,-25.5%,
Cc1ccc(NC(=O)CSc2nnc(CNC(=O)c3ccccc3F)o2)cc1Cl,32%,
Cc1ccc2c(c1)N(C(=O)CCC(=O)NCc1cccnc1)CCO2,8.95%,
Cc1cc(Br)ccc1NC(=O)c1sc2ncn(CC(=O)N3CCN(c4ccccn4)CC3)c(=O)c2c1C,-1.69%,
COc1ccc2c(c1)C=CC1(O2)N(CCO)c2ccccc2C1(C)C (stereo not drawn),,13.1 µM (active)
Cc1ccc(OC(=O)c2cncc(Br)c2)c(C)c1,-5.17%,
Cc1c(CN2CCC(CO)(CCOc3ccccc3)CC2)[nH]c2ccc(Cl)cc12,,3.7 µM (active)
C/C=N/N(c1ccccc1)c1ccccc1,,10.4 µM (active)
CCc1ccc(NC(=O)Cn2nnc(C(=O)NCc3ccc(OC)cc3)c2N)cc1,23%,
Cc1cc(=O)oc2cc(OCC(=O)N3CCN(c4ccc(F)cc4)CC3)c(Cl)cc12,-15.6%,
N#Cc1ccc(Oc2cc(C(F)(F)F)nc(-c3ccccn3)n2)cc1,22.8%,
CCCN1CCn2c3c(c4cc(Br)ccc42)CCCC31 (stereo not drawn),,8.28 µM (active)
CCc1cc(C(=O)c2ccc(OC)cc2)c(NC(=O)CN2CCN(C)CC2)s1,,5.22 µM (active)
Cc1cc(C)c2[nH]c(=O)c(C(c3nnnn3Cc3ccc4c(c3)OCO4)N3CCCC3)cc2c1 (stereo not drawn),,13.1 µM (active)
CN(CC(=O)Nc1c(Cl)cccc1Cl)C(=O)CNC(=O)C1CCCCC1,-2.61%,
COc1ccc(CN2CCCC(N3CCc4ccccc4C3)C2)c(O)c1 (stereo not drawn),,1.65 µM (active)
c1ccc(C2CNCc3c2ccc2ccccc32)cc1 (stereo not drawn),,10.4 µM (active)
CC(=O)Nc1c2c(nn1-c1ccc(C)cc1C)CS(=O)C2 (stereo not drawn),14.5%,
c1ccc(-c2cn3c(n2)CCc2ccc4cccnc4c2-3)cc1,,10.4 µM (active)
CCc1cccc(NC(=O)CCC(=O)O)c1,2.01%,
O=C(NCc1cccnc1)C12CC3CC(CC(C3)C1)C2,-8.11%,
CSCc1cc(N(C)C)nc(SCc2ccc(Cl)cc2Cl)n1,,13.1 µM (active)
O=C(c1ccc(OC2CCN(Cc3ccccn3)CC2)cc1)N1CCCCCC1,-17.7%,
CC(C)(C)c1ccc(S(=O)(=O)N2CCN(C(=O)c3ccc4c(c3)C(=O)N(Cc3ccncc3)C4=O)CC2)cc1,-2.86%,
CN(Cc1ccccc1)c1nc2c(c(=O)[nH]c(=O)n2C)n1CCSc1nc2ccccc2[nH]1,,8.28 µM (active)

Structure (SMILES),"activity change, negative = inhibition",Potency
CC(=O)c1c(C)oc2ccc(NS(=O)(=O)c3ccccc3)cc12,-5.13%,
COc1ccc(Br)cc1/C=N/NC(=O)c1cccc(S(=O)(=O)N2CCOCC2)c1,11.9% [at 5.75 µM],
CC(=O)Nc1ccc(NC(=O)COc2ccc(-c3ccccc3)cc2)cc1,4.83%,
CCS(=O)(=O)N1CCCC(C(=O)NCc2ccc(C)cc2)C1 (stereo not drawn),-10.9%,
CC1CCc2[nH]c3ccc(C(=O)N(C)CC(=O)Nc4cccc(F)c4)cc3c2C1 (stereo not drawn),-27.2%,
CCOC(=O)C1CCN(C(=O)CN2C(=O)c3cccnc3Oc3ccc(C)cc32)CC1,-12.4%,
COc1cc(C(=O)Nc2oc(-c3ccccc3)c(-c3ccccc3)c2C#N)cc(OC)c1OC,15.7%,
O=Cc1cn(Cc2ccc(F)cc2Cl)c2ccccc12,-3.11%,
O=C(NCc1ccccc1)c1onc(CSc2nc3ccccc3[nH]2)c1C(=O)NCc1ccccc1,,1.17 µM (active)
CN1CCN(CCNC(=O)Nc2ccccc2[N+](=O)[O-])CC1,-5.7% [at 0.00184 µM],
COCCOC(=O)C1=C(C)N=c2s/c(=C\c3cccs3)c(=O)n2C1c1cccs1 (stereo not drawn),,4.15 µM (active)
COc1ccc(-n2ncc3c2CC(C)(C)CC3NC(=O)CCc2c(C)nn(C)c2C)cc1 (stereo not drawn),-1.16%,
CCCCC[C@H]1CN(C2CCCCC2)C(=O)[C@@H]1CC(=O)NCc1ccc(OC)cc1,-8.42%,
COc1cc2[nH]c(=O)n(Cc3ccc(C(=O)NC4CCN(Cc5ccccc5)CC4)cc3)c(=O)c2cc1OC,,13.1 µM (active)
COc1ccc(CCN(C)C(=O)C23CC4CC(CC(Cl)(C4)C2)C3)cc1OC,-2.28%,
O=C(OCC(=O)N1CCc2ccccc21)c1ccc([N+](=O)[O-])cc1,-15.6%,
CCOc1ccc(C(=O)COC(=O)c2ccc(-n3cnnn3)cc2)cc1,-4.08%,
CCNS(=O)(=O)c1ccc(CCC(=O)N2CCN(c3ccc(OC)cc3)CC2)cc1,1.74%,
NS(=O)(=O)c1ccc(CCNC(=O)CNC(=O)Cc2ccccc2)cc1,23.1%,
Cc1ccc(-n2[nH]c(C)c(/C=N/N3C(=O)c4cccc5cccc(c45)C3=O)c2=O)cc1,-9.64%,
O=C(Nc1ccc(Cl)cc1)Nc1ccc(Oc2cccnc2)nc1,61.4%,
C=CCn1c(SCC(=O)Nc2ccc(NC(C)=O)cc2)nc2sc(C)c(C)c2c1=O,-19.7%,
CC1(C)CC(=O)C(C2=NC(C)(C)Cc3ccccc32)=C(O)C1,-7.07%,
O=C1N=C(N2CCc3ccccc3C2)S/C1=C\c1ccc(O)cc1,,7.38 µM (active)
COc1ccc(C(=O)N2CCN(c3ccc(C(C)=O)cc3F)CC2)cc1S(=O)(=O)NC1CC1,17.8%,
O=C(COc1coc(CN2CCN(c3ccccc3F)CC2)cc1=O)N1CCc2ccccc21,-10.4%,

Structure (SMILES),"activity change, negative = inhibition",Potency
Cn1c(CCN2CCCCCC2)nc2cc(NC(=O)Nc3ccccc3)ccc21,,3.29 µM (active)
CCCCNC(=O)C1CCCN(S(=O)(=O)c2ccc(S(=O)(=O)NCC(C)C)cc2)C1 (stereo not drawn),-13.8%,
O=C(Nc1nnc(S(=O)(=O)N2CCOCC2)s1)c1cccc(Br)c1,-13.8%,
CCOc1cc(N2CCOCC2)c(OCC)cc1NC(=O)C1=NN(c2cccc(C)c2)C(=O)CC1,10.1%,
O=C(Nc1ccccc1)N1CCN(C(=O)Nc2ccccc2)CC1,-2.63%,
Cc1cc(C)cc(OCc2nnc(SCC(=O)Nc3ccccc3)o2)c1,-7.32%,
COc1ccc(CCNC(=O)c2ccc3c(c2)NC(=O)C(N2CCOCC2)S3)cc1OC (stereo not drawn),-14.3%,
O=C(c1ccc(Cl)c(S(=O)(=O)N2CCCCCC2)c1)N1CCN(c2ccc(O)cc2)CC1,,13.1 µM (active)
O=C(CNCc1cccs1)Nc1cc(S(=O)(=O)N2CCCC2)ccc1Cl,-41.9%,
CCOCCOC(=O)C1=C(C)NC(=O)NC1c1ccc2c(c1)OCO2 (stereo not drawn),10%,
O=C(O)CC(c1ccccc1F)N1Cc2ccccc2C1=O (stereo not drawn),16.6%,
Cc1ccsc1C(=O)NC1CCCCC1C (stereo not drawn),-9.34%,
CCN1C(=O)/C(=c2\s/c(=C3\Sc4ccccc4N3C)c(=O)n2C)N(C)C1=S,19.1%,
CSc1nc2ccccc2c(=O)n1Cc1ccc(F)cc1,-13%,
O=C(Nc1cccc(F)c1)NC1CCCc2ccccc21 (stereo not drawn),-36.1%,
Cc1ccc(S(=O)(=O)NC2CCCCCC2)cc1C(N)=O,23.5%,
N/C(=N\OC(=O)/C=C/c1ccccc1)c1ccc(Br)cc1,4.81%,
Cc1ccc(S(=O)(=O)N2CCN(C(=O)COC(=O)c3c(C)noc3C)CC2)c(C)c1,52.3%,
COc1ccccc1C(=O)NC(=O)COC(=O)C1CC1,-1.65%,
CC(=O)c1ccc(N2Cc3ccccc3C2)cc1,140%,
COc1cc(OC)c(C(=O)NCc2ccc3c(c2)OCO3)cc1OC,0.912%,
Cc1cc(C)c(C)c(S(=O)(=O)Nc2ccc(O)cc2)c1C,,7.38 µM (active)
Cc1cccc(OCC(=O)NC2CC(C)(C)NC(C)(C)C2)c1,9.53%,
CC(=O)Nc1ccc(NC(=O)C2CCCN2S(=O)(=O)c2cccc(C(F)(F)F)c2)cc1 (stereo not drawn),56.5%,
CN(C(=O)COC(=O)c1cc(-c2ccco2)nc2ccccc12)C1CCS(=O)(=O)C1 (stereo not drawn),-11.3%,
